Screening results as filed in PubChem.
LASV entry inh – blocks Lassa virus binding to or entry into cells; Lassa virus pseudotype entry inhibition, cell reporter; Potency, µM (titrated, usually from 37.9 µM), for the others: at the highest dose activity change, negative = inhibition, usual class: inhibitors; 300,000 tested, 1.2% active; AID 540256; calls by dose curve; tested in HEK293 cells; further: potency means the concentration at half of the fitted maximal effect; on the % scale 0 is the no-effect control and ±100 the full control effect; nearly all actives have a fitted effect of over 50% in size
Cycloheximide cs – counter-screen for Shiga toxin inhibitors: cycloheximide protein synthesis inhibition; cell reporter, cycloheximide protein synthesis inhibition counterscreen; max response, %; 300,000 tested, 12% active; in the data active means max response mostly above about 13%, no sharp cut-off; inactive means mostly below about 14%; further: read at 38.3 µM for the half of the compounds with a filed dose; 0% is about no effect
Shiga toxin inh – Shiga toxin inhibition; inhibition, % at 38.7 µM; Vero cells, Shiga toxin protein synthesis inhibition reporter; AID 2315; 290,000 tested, 9.2% active; in the data active means inhibition mostly above about 28%, no sharp cut-off; inactive means mostly below about 43%; further: 0% is about no effect
MARV entry inh – blocks Marburg virus binding to or entry into cells; Marburg virus pseudotyped entry inhibition, cell reporter; Potency, µM (series often up to 37.8 µM), for inactives: at the top dose activity change, negative = inhibition, usual class: inhibitors; 300,000 tested, 1.8% active; AID 540276; calls by dose curve; tested in HEK293 cells; further: potency means the concentration at half of the fitted maximal effect; on the % scale 0 is the no-effect control and ±100 the full control effect
The depositor's hits bear a star; ? = inconclusive; · = no result shown; ! = not active in a repeat; [ ] = remark or other dose. Only some compounds are listed: those with a hit (about 12% of all), similar ones and a draw of the others.

SMILES	LASV entry inh	Cycloheximide cs	Shiga toxin inh	MARV entry inh
O=c1c2c3c(sc2nc2n1CCC2)CCCCC3	-4%	20	29	?
Cc1ccc(OCC(=O)NCc2cccs2)cc1	-1%	27*	29*	-9%
CSc1nc2ccc(NC(=O)c3nn(C(C)C)c(=O)c4ccccc34)cc2s1	?	53*	102*	?
O=[N+]([O-])c1ccc(/C=N/Nc2nc(N3CCOCC3)nc(N3CCOCC3)n2)cc1	·	-1	5	·
CC(C)CNC(=O)CC(=O)N/N=C/c1ccc(F)cc1	6%	-3	7	-1%
CCOC(=O)c1ccc(NC(=O)COC)cc1	3%	11*	35*	-20%
CN(C)/C=C/C(=O)/C=C/c1ccc(Cl)cc1	?	45*	87*	?
COc1cccc(/C=N/NC(=O)c2[nH]nc3c2CCc2ccccc2-3)c1	?	-3	-8	?
Cc1cc(NC(=O)CCC(=O)N(c2ccc(F)cc2)C2(C(=O)NC3CCCCC3)CCCC2)no1	-23%	-6	14	11µM*
CCCc1ccc(OCc2ccc(C(=O)NN)o2)c(OC)c1	-5%[46.1 µM]	22*	41*	?
COc1ccc(CCNC(=O)c2nc3ncccn3n2)cc1OC	2%	-4	12	3%
O=C(N/N=C/c1ccc(F)cc1)c1ccncc1	8%	0	·	?
Cc1ccc(C(=O)/C=C/Nc2ccc(S(=O)(=O)Nc3cc(C)nc(C)n3)cc2)cc1	-15%	29*	29	22%
CC(C)c1ccc(/C=C2\SC(=S)N(CC(=O)NCCCN3CCOCC3)C2=O)cc1	·	39*	46	-1%[46.1 µM]
CC(Oc1ccc([N+](=O)[O-])cc1)C(=O)NCC1CCCO1 (centres undefined)	·	-2	-16	·
COc1ccc(-c2coc3cc(O)ccc3c2=O)cc1O	·	41*	38*	·
COc1cc2nc(C)sc2cc1SC	13%	1	-9	-2%
Cc1ccc(C)c(OCC(=O)Nc2cc(C)on2)c1	21%	22*	46	?
COC(=O)N1C(/C=C/c2ccc3c(c2)OCO3)=Cc2ccccc2C1CC(C)=O (centres undefined)	·	·	·	-12%[14.2 µM]
COc1ccc(C(=O)NC(=O)Nc2cc(C)ccn2)cc1	?	34*	77*	?
O=C(Nc1ccc(C(F)(F)F)cc1[N+](=O)[O-])O[C@H]1[C@H](Cc2ccccc2)NS(=O)(=O)[C@H]2C[C@@H]3C=C[C@]12O3	·	·	·	4%
COc1cccc(/C=C2\Oc3cc(OCC(=O)N4CCCC4)ccc3C2=O)c1OC	·	15*	-4	·
CCc1ccc(S(=O)(=O)Nc2cc(-c3cn4ccccc4n3)ccc2C)cc1	-6%[46.1 µM]	·	·	9%[46.1 µM]
COc1cccc(/C=N/Nc2nc(C)cc(=O)[nH]2)c1OC	18%[46.1 µM]	21*	45*	?
Nn1c(SCC(=O)Nc2ccc(OC(F)F)cc2)nnc1-c1ccco1	-1%	·	·	-1%
SMILES	LASV entry inh	Cycloheximide cs	Shiga toxin inh	MARV entry inh
CC1(C(=O)OCC(=O)Nc2ccc(C(N)=O)cc2)CC1(Cl)Cl (centres undefined)	-1%	6	14	-17%[46.1 µM]
CCn1cc(C(=O)NCc2ccccc2OC)c(=O)c2cc(S(=O)(=O)N3CCCCC3)ccc21	-36%[46.1 µM]	·	·	?
Cc1ccc(S(=O)(=O)N(CC(=O)N2CCOCC2)c2ccc(C(C)C)cc2)cc1	?	16	-17	-5%
CC(=O)Nc1ccc(S(=O)(=O)N(C)CC(=O)N/N=C/c2cccc(O)c2)cc1	0%	1	19	-7%[46.1 µM]
O=C(/C=C/c1ccc(Cl)c([N+](=O)[O-])c1)Nc1cccc(NC(=O)c2ccco2)c1	?	36*	67*	?
COc1ccc(C(=O)N/N=C/c2ccc(OC)c(COc3ccc(F)cc3F)c2)cc1	2.2µM*	10	-2	?
OC1CCCN(Cc2cn(Cc3ccccc3)nc2-c2cc3ccccc3o2)C1 (centres undefined)	-1%	-2	-17	26µM*
COc1ccc(NC(=O)CSc2nnc(C3CCCCC3)o2)c(OC)c1	-12%	-3	20	-17%
CCOc1ccc(CNc2ccc3c(c2)ncn3C)cc1	-19%	35*	38*	-9%
CCOc1ccc(CC(=O)N2CCc3cc(OC)c(OC)cc3C2COc2ccc3c(C)cc(=O)oc3c2)cc1 (centres undefined)	10%[46.1 µM]	·	·	2%[46.1 µM]
COC(=O)c1cc(-c2ccc(C)cc2)n[nH]1	·	48*	82*	·
COc1cc(/C=N/NC(=S)NC2CC3CCC2C3)ccc1O (centres undefined)	·	34*	36	·
O=C(N/N=C/c1ccc(N2CCOCC2)s1)c1ccccc1Br	7%	17	54	?
COc1ccccc1/C=C/C=N/NC(=O)c1cccs1	?	44*	116*	?
O=C(CC(c1ccccc1)C1CCCCC1=O)c1ccco1 (centres undefined)	10%	38*	63*	1%
COc1ccc(C(=O)c2sc(NC(C)C)nc2N)cc1OC	9%	0	-16	-8%
COc1ccc(C(=O)Nn2c(SCC(=O)NCc3ccco3)nc3ccccc3c2=O)cc1	1µM*	8	-19	0.4µM*
CC(=O)Nc1ccc(NC(=O)CSc2ccc(-c3ccc4c(c3)OCO4)nn2)cc1	25%	18	21	?
O=C(NNC(=O)c1cc(Cl)ccc1O)c1cccs1	-25%[46.1 µM]	29*	49*	?
Cc1ccc(Cn2nc(C)c(C(=O)NCC(c3cccs3)N3CCOCC3)c2Cl)cc1 (centres undefined)	13µM*	·	·	-13%
Cc1nn(-c2cccc(Cl)c2)c(Cl)c1/C=N/NC(=O)c1cccs1	?	29*	58*	?
C=CCN1N=C(/C=C/c2ccc(OC)cc2)CCC1=O	29%[46.1 µM]	54*	115*	?
O=C(Nc1ccc(CN2CCOCC2)cc1)c1ccc(Br)cc1	·	17*	31	·
CC(=O)Nc1ccc2nc(NC(=O)c3ccco3)sc2c1	·	25*	36*	·
CC1=C(C)CS(=O)N(S(=O)(=O)c2ccccc2)C1 (centres undefined)	10%	-4	-8	13µM*
SMILES	LASV entry inh	Cycloheximide cs	Shiga toxin inh	MARV entry inh
O=C(CSc1nnc(-c2ccc3c(c2)OCO3)o1)Nc1ncc(C(F)(F)F)cc1Cl	26%[46.1 µM]	-1	-3	?
Cc1cccc(Nc2nc(CC(=O)O)cs2)c1	5%	41*	105*	10%
O=C(Nc1ccc2cn[nH]c2c1)c1c(Cl)cccc1Cl	15%	-6	-11	10%
CC(C)Oc1cc(O)c2c(=O)c(-c3ccc(O)cc3)coc2c1	·	30*	82*	·
COc1ccccc1N1C(=O)[C@@H]2[C@H](C1=O)[C@H](C(=O)c1ccc(OC(C)=O)cc1)N1N=CC=C[C@@H]21	0%	9	-2	?
O=C(Nc1nc(-c2cccs2)cs1)c1cccc(S(=O)(=O)N2CCCCC2)c1	-5%	18*	17	?
CCc1nc2sc3c(=O)[nH]cnc3c2c2c1CSC(C)(C)C2	·	-1	-1	·
Cc1ccccc1CN1C(=O)c2ccccc2S(=O)c2ccc(C(=O)NCc3ccc(Cl)cc3)cc21 (centres undefined)	-19%[46.1 µM]	·	·	·
C[C@@H]1C=CCCO[C@]12C(=O)N(Cc1ccccc1C(F)(F)F)c1ccccc12	·	·	·	-12%[14.2 µM]
Cc1cc(C(=O)CN2C(=O)C(=O)N(C3CCCC3)C2=O)c(C)n1-c1ccc(F)cc1	?	22	32	-16%[46.1 µM]
O=C(Nc1nc(COc2ccccc2)cs1)C1CCC1	?	37*	89*	-29%
COC1=C[C@H](C(=O)N2CCCC2)[C@H](C)[C@@H](c2ccccc2)CC1=O	?	·	·	2%[14.2 µM]
C=CCNC(=S)Nc1ccc(F)cc1F	-10%	1	-13	-27%
O=C(O)/C=C/c1cn(-c2ccccc2)nc1-c1cccc([N+](=O)[O-])c1	·	-2	-10	0%
